Source: PubChem
Hits are enriched below; roughly 12% of the tested compounds scored in any of these assays.
G9a block – G9a (human) methyltransferase inhibition; Q96KQ7; G9a H3K9 monomethylation, AlphaScreen, 2 h; Potency, µM (top dose mostly 102 µM), for the others: at the top dose activity, negative = inhibition, actives largely listed as inhibitors; 350,000 tested, 8.8% active; AID 504332; also: % is scaled to controls: 0 for no effect and ±100 for the full control effect; nearly all actives have a fitted effect of over 75% in size
Target sequence (Q96KQ7 913-1193 limits assumed): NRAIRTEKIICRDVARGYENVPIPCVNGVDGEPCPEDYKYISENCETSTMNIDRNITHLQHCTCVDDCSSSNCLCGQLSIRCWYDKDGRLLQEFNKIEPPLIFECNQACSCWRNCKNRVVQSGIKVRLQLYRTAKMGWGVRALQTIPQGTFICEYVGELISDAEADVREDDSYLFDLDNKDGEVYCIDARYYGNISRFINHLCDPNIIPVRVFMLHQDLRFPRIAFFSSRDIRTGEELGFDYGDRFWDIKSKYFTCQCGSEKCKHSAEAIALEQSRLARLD
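Using a bead-based AlphaScreen, monomethylated H3K9 product from 2 h room-temperature reactions (G9a 20 nM, peptide 500 nM, SAM 20 uM) was detected with 0.5 ug/mL rabbit anti-H3K9me1 antibody.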
Sfp PPTase inh – inhibitors of Bacillus subtilis Sfp phosphopantetheinyl transferase; Biochemical Sfp PPTase activity, qHTS; Potency, µM, without a hit: largest response in the series, negative = inhibition, hits mostly inhibitors; Q9F4F7; 310,000 tested, 3.5% active;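 also: the enzyme is Sfp with the accession as filed and its product quenches rhodamine fluorescence; 0% = enzyme reaction without inhibitor and -100% = no enzyme wells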
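Compounds were incubated with enzyme (final 15 nM) for 15 min at room temperature before substrate addition started the reaction. Fluorescence at 525 nm excitation, 598 nm emission was recorded immediately and after 30 minutes.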
JMJD2A Tudor inh – JMJD2A Tudor domain (human) inhibition; O75164; AlphaScreen JMJD2A-Tudor / H3K4me3 peptide binding; Potency, µM (doses to about 114 µM), without a hit: at the highest dose activity change, negative = inhibition, most hits filed as inhibitors; 390,000 tested, 4.4% active; also: % is scaled to controls: 0 for no effect and ±100 for the full control effect; nearly all actives have a fitted effect of over 50% in size
BAZ2B inh – inhibitors of human BAZ2B bromodomain; Q9UIF8; AlphaScreen BAZ2B-H3K14Ac peptide displacement; Potency, µM (highest dose often 114 µM), without a hit: top-dose activity change, negative = inhibition, actives largely listed as inhibitors; 360,000 tested, 4.4% active; also: % is scaled to controls: 0 for no effect and ±100 for the full control effect; nearly all actives have a fitted effect of over 60% in size
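BAZ2B 50 nM plus b-H3(5-23)K14Ac 50 nM, PBS pH 7.4/0.01% Tween-20, 30 min RT; compound added (max 110 uM), 30 min RT; streptavidin donor/Ni-chelate acceptor beads 10 ug/mL final, 20 min dark; AlphaScreen read.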
L3MBTL1 inh – L3MBTL1 (human) inhibition; AlphaScreen L3MBTL1–H3K9me1 peptide binding; Potency, µM (series often up to 57.1 µM), without a hit: at the highest dose activity, negative = inhibition, actives largely listed as inhibitors; 230,000 tested, 0.66% active; AID 485360; also: % is scaled to controls: 0 for no effect and ±100 for the full control effect; nearly all actives have a fitted effect of over 60% in size
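Displacement of a biotinylated histone H3(1-15) peptide monomethylated at Lys9 (75 nM) from L3MBTL1 (50 nM) was measured by AlphaScreen after a 30 min room-temperature compound incubation; cefsulodin titration served as intraplate control.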
HP1b binding inh – blocks HP1-beta chromodomain binding to methylated histone tails | P83916 | AlphaScreen HP1-beta / biotin-H3K9me3 peptide binding | Potency, µM (series often up to 114 µM), for inactives: top-dose activity change, negative = inhibition, usual class: inhibitors | 390,000 tested, 0.56% active | AID 540317; also: nearly all actives have a fitted effect of over 70% in size
Target sequence (P83916 whole entry, looked up): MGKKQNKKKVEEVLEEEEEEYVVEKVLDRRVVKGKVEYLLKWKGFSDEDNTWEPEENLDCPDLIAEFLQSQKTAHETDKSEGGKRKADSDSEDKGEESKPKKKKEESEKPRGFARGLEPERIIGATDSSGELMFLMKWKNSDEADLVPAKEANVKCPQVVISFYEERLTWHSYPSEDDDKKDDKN
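AlphaScreen: HP1-beta (50 nM) preformed 30 min with biotin-H3(1-18)K9me3 peptide (50 nM) in PBS pH 7.4, 0.01% Tween-20. Compound added for 30 min at RT, then streptavidin donor/nickel chelate acceptor beads (10 ug/mL) for 30 min.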
* = called active by the depositor; [ ] = remark or other dose. Calls follow the shape of the dose curve; as a rule, active = well fitted curve in the direction sought with a large enough effect; inconclusive = small, poorly fitted or top-dose-only effect, or another doubt; inactive = no such curve, though single readings can be large; an effect the other way counts as inactive or inconclusive. Potency is read from the fitted curve at half-maximal effect.

Screening CN(CC(=O)Nc1ccc(F)c(F)c1F)C(=O)c1cc(-c2ccncc2)nc2ccccc12 returned G9a block 56µM*, JMJD2A Tudor inh -28%, BAZ2B inh -7%, L3MBTL1 inh -6% and HP1b binding inh -4%.
Screening Cn1cccc1C(=O)OCc1cc(Cl)cc2c1OCOC2 returned G9a block inconclusive, Sfp PPTase inh 71µM*, JMJD2A Tudor inh inconclusive, BAZ2B inh -34%, L3MBTL1 inh -5% and HP1b binding inh -6%.
Cc1cc(-c2csc(N)n2)c(C)n1C was read as G9a block 10µM*, Sfp PPTase inh 20µM*, JMJD2A Tudor inh inconclusive, BAZ2B inh 50µM* and HP1b binding inh -22%.
For CC(C)(C)C1CCC(=NNC(=O)CN(c2ccccc2)S(C)(=O)=O)CC1 (stereo unspecified) the results were G9a block inconclusive, Sfp PPTase inh -1%, JMJD2A Tudor inh -6%, BAZ2B inh -6%, L3MBTL1 inh 7% and HP1b binding inh -5%.
CC(=O)C1=C(O)C(=O)N(c2ccc(S(N)(=O)=O)cc2)C1c1cccc([N+](=O)[O-])c1 (stereo unspecified) was read as G9a block 50µM*, Sfp PPTase inh -4%, JMJD2A Tudor inh -16%[11.4 µM], BAZ2B inh -26%, L3MBTL1 inh -7% and HP1b binding inh 20%.
For COc1ccc(C(=O)N2CCC3(CCCN(Cc4ccccc4)C3)CC2)cc1 the results were G9a block 2%[12.7 µM] and Sfp PPTase inh 27%.
`Oc1ccc(NCc2ccc(OCc3ccccc3Cl)cc2)cc1` gave G9a block 3.2µM*, JMJD2A Tudor inh 50µM*, BAZ2B inh inconclusive and HP1b binding inh inconclusive.
For CCOC(=O)n1ccn(C)c1=S the results were G9a block -3%[21.5 µM] and Sfp PPTase inh -71%.
Screening Cc1cc(C(C)(C)C)ccc1OCCN1CCCC1 returned G9a block 32µM*, Sfp PPTase inh -13%, JMJD2A Tudor inh 8.9µM*, BAZ2B inh inconclusive and HP1b binding inh -56%.
Screening CC(C)N(C(=O)CSc1nnc(C2CC2)n1C1CC1)c1ccccc1 returned G9a block 50µM*, JMJD2A Tudor inh -11%, BAZ2B inh -8%, L3MBTL1 inh 9% and HP1b binding inh 13%.
`O=[N+]([O-])c1ccc2c(c1)nc1n2CCN(CC2CCCO2)C1` (stereo unspecified) gave G9a block -21%[59 µM], Sfp PPTase inh 16%, JMJD2A Tudor inh -11%, BAZ2B inh -13%, L3MBTL1 inh 2% and HP1b binding inh 54%.
For CC(C)(C)OC(=O)N[C@@H](CC(=O)OCc1ccccc1)C(=O)O the results were G9a block -31%, Sfp PPTase inh 22%, JMJD2A Tudor inh 50µM*, BAZ2B inh 7% and HP1b binding inh 10%.
`COc1c(CC(=O)c2cc3c(cc2O)OC(C)(C)C(O)C3)ccc2c1C=CC(C)(C)O2` (stereo unspecified) gave G9a block -22%[2.33 µM] and Sfp PPTase inh -13%.
Cn1nnc(NC(=S)NC(=O)c2cccc3ccccc23)n1 was read as G9a block 7.9µM*, Sfp PPTase inh 35µM*, JMJD2A Tudor inh 2.8µM*, BAZ2B inh -38% and HP1b binding inh -17%[57 µM].
O=C(O)c1ccc(S(=O)(=O)N[C@H](Cc2ccc([N+](=O)[O-])cc2)C(=O)O)cc1 was read as G9a block -24%[12.7 µM], Sfp PPTase inh 9%, JMJD2A Tudor inh inconclusive, BAZ2B inh -37% and L3MBTL1 inh 7%.
For Cc1ccc(CNc2nc3ccccc3n2C)o1 the results were G9a block -23%, Sfp PPTase inh 14%, JMJD2A Tudor inh -14%, BAZ2B inh -12%, L3MBTL1 inh -9% and HP1b binding inh 25%.
For NNS(=O)(=O)c1ccc2c(c1)Cc1cc(S(=O)(=O)NN)ccc1-2 the results were G9a block 7.9µM*, Sfp PPTase inh -19%, JMJD2A Tudor inh -13%, BAZ2B inh -7% and HP1b binding inh 11%.
Screening CCCCCn1c(=O)[nH]c2cc(C(=O)N3CCN(c4cccc(OC)c4)CC3)ccc2c1=O returned G9a block -5%[59 µM], JMJD2A Tudor inh -4%, BAZ2B inh -1% and HP1b binding inh 26%.
Screening CC1CCN(C(=O)c2ccc(SCc3ccccc3F)c([N+](=O)[O-])c2)CC1 returned G9a block 28µM*, Sfp PPTase inh -19%, JMJD2A Tudor inh inconclusive, BAZ2B inh -38%, L3MBTL1 inh 4% and HP1b binding inh inconclusive.
For Cc1sc2ncnc(SCc3ccc(C(=O)O)cc3)c2c1C the results were G9a block 45µM*, Sfp PPTase inh -5%, JMJD2A Tudor inh -7%, BAZ2B inh -15%, L3MBTL1 inh 13% and HP1b binding inh 49%.
Screening CCOc1ccccc1NC(=O)c1cc(=O)c2ccccc2o1 returned G9a block -2%, Sfp PPTase inh 21%, JMJD2A Tudor inh -16%, BAZ2B inh -10%[57.1 µM] and HP1b binding inh 24%.
Screening CCS(=O)(=O)N1CCc2cc(C(=O)NCCc3ccccc3)ccc21 returned G9a block inconclusive, JMJD2A Tudor inh -25%, BAZ2B inh -15% and HP1b binding inh 27%.
Cc1c(C(=O)NN)[nH]c2ccc([N+](=O)[O-])cc12 was read as G9a block 5%, Sfp PPTase inh 1%, JMJD2A Tudor inh -12%, BAZ2B inh 35µM*, L3MBTL1 inh -2% and HP1b binding inh 28%.
CCOC(=O)c1cc(S(=O)(=O)N2CCN(c3ccccc3OC)CC2)[nH]n1 was read as G9a block 28µM*, JMJD2A Tudor inh -23%, BAZ2B inh -10% and HP1b binding inh 11%[57 µM].
Screening CCOC(=O)C1(C)NC(c2ccc(N(C)C)cc2)C2C(=O)N(c3ccc(OC)cc3)C(=O)C21 (stereo unspecified) returned G9a block -11%, Sfp PPTase inh 20%, JMJD2A Tudor inh -20%, BAZ2B inh 4%, L3MBTL1 inh 4% and HP1b binding inh 13%.
`CC(C)(C)c1ccc(-c2nnc(SCC(=O)O)n2N)cc1` gave G9a block 45µM*, Sfp PPTase inh 16%, JMJD2A Tudor inh -11%, BAZ2B inh 1%, L3MBTL1 inh 6% and HP1b binding inh 42%.
For O[C@H](CCCN1CCN(c2ncc(F)cn2)CC1)c1ccc(F)cc1 the results were Sfp PPTase inh 2%.
Clc1ccc(-n2ncc3c(NCCCn4ccnc4)ncnc32)cc1 was read as G9a block 25µM*, Sfp PPTase inh 15%, JMJD2A Tudor inh -24%, BAZ2B inh -33% and HP1b binding inh 17%.
Screening CCc1ccc(NS(=O)(=O)c2[nH]ncc2C(=O)OC)cc1 returned G9a block 2.5µM*, JMJD2A Tudor inh 56µM*, BAZ2B inh inconclusive and HP1b binding inh 18%.
